PI4K2A block – PI4K2A (human) kinase inhibition | purified PI4K2A, ADP-Glo luminescence, 1 h; stronger effect = lower value | Q9BTU6 | AID 1346378 | hit rate 0.13% among 420,000 | activity change, negative = inhibition, % at 76.9 µM; in the data active means activity change below about -50%; inconclusive means mostly about -30% to -49%;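 further: -100% = wells without enzyme as full effect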
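PI4K2A activity was measured by ADP-Glo luminescence: enzyme (4 ug/mL stock) and phosphatidylinositol (1.2 mM stock) in Tris pH 7.5/MgCl2/EGTA/Triton X-100 buffer were reacted with ATP (300 microM stock) for one hour at ambient temperature.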
VDR inh – inhibitors of human vitamin D receptor. P11473. VDR-SRC2-3 peptide fluorescence polarization, 2 h. hit rate 0.93% among 400,000. Potency, µM, without a hit: max response, negative = inhibition, actives largely listed as inhibitors; further: potency means the concentration at half of the fitted maximal effect
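Reagent solutions, kept cold and dark, are dispensed first; compounds are then pinned in at 23 nl, plates briefly spun, and incubated 2 h at ambient temperature. Inhibition of VDR–SRC2-3 peptide binding is read by fluorescence polarization.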
GLS inhibitor – blocks human kidney-isoform glutaminase activity; Potency, µM (highest dose often 45.5 µM), without a hit: at the top dose activity change, negative = inhibition, most hits filed as inhibitors; GLS enzymatic activity, qHTS titration; hit rate 0.21% among 410,000; further: potency means the concentration at half of the fitted maximal effect
Target sequence (O94925 whole entry, looked up, canonical isoform): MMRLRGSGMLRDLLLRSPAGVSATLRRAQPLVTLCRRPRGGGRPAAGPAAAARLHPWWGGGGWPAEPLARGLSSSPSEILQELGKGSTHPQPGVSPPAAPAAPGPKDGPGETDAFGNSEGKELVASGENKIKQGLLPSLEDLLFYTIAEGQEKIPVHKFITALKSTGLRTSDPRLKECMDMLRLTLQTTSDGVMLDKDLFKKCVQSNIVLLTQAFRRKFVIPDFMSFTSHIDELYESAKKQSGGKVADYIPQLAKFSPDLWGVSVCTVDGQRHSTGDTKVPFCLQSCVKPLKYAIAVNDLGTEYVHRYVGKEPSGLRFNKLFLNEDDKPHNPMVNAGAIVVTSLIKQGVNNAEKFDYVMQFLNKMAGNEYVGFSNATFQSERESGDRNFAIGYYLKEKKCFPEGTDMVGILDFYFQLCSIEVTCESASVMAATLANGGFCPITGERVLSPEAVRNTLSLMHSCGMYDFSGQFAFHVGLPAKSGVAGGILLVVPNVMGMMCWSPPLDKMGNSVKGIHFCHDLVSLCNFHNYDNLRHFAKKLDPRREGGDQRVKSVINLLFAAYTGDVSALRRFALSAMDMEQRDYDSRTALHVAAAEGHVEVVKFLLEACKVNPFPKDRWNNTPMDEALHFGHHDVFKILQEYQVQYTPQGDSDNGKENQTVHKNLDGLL
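Compounds were pin-transferred onto hKGA, after which L-glutamine (1 mM solution) and a detection mix of glutamate oxidase, HRP and Amplex Red were added. Initial and 30 min RT fluorescence reads were collected.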
PLK1 PBD block – inhibitors of human PLK1 polo-box domain binding; P53350; Plk1 PBD binding of FITC phosphopeptide, fluorescence polarization; Potency, µM, for inactives: max response, negative = inhibition, most hits filed as inhibitors; hit rate 2.8% among 360,000; further: potency means the concentration at half of the fitted maximal effect; series mostly up to about 57 µM; nearly all actives have a fitted effect of over 65% in size
KAT2A inh – GCN5L2 (KAT2A) acetyltransferase inhibition | Potency, µM (doses to about 58.9 µM), inactives show top-dose activity change, negative = inhibition, usual class: inhibitors | GCN5L2 HAT assay, ThioGlo1 CoA-SH fluorescence | hit rate 0.21% among 390,000 | AID 504327; further: potency means the concentration at half of the fitted maximal effect
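qHTS, 1536-well. 20nM enzyme, pH 7.5 HEPES/EDTA/Tween-20 buffer; 15 min compound preinc., RT. Start: 75uM H3(1-25), 70uM AcCoA, 50uM ThioGlo1. Read Ex340/Em540 at t=0 (autofluorescence flag) and t=20 min.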
TbPYK confirm – Trypanosoma brucei pyruvate kinase inhibition, cherry-pick confirmation | shares compounds with PLK1 PBD block | recombinant TbPYK, Kinase-Glo ATP luminescence | Potency, µM (top dose mostly 76.9 µM), inactives show at the highest dose activity change, negative = inhibition, actives largely listed as inhibitors | hit rate 67% among 890; further: potency means the concentration at half of the fitted maximal effect; nearly all actives have a fitted effect of over 70% in size
TbPYK orthogonal – orthogonal confirmation of Trypanosoma brucei pyruvate kinase inhibitors; shares compounds with PLK1 PBD block; recombinant TbPYK, ADP-Glo luminescence, 60 min; Potency, µM (highest dose often 76.9 µM), for the others: at the highest dose activity change, negative = inhibition, hits mostly inhibitors; hit rate 62% among 890; AID 720584; further: potency means the concentration at half of the fitted maximal effect; nearly all actives have a fitted effect of over 75% in size
Numbers without * were called inactive; ? = inconclusive; · = no result shown. Sampled rows, rich in hits. Any-hit rate of the full collection: about 3.1%. Unless noted, the call rests on the fitted dose curve; in most records, active means well fitted curve in the direction sought with a large enough effect; inconclusive means small, poorly fitted or top-dose-only effect, or another doubt; inactive means no such curve, though single readings can be large; an effect the other way counts as inactive or inconclusive. Unless noted, on the % scale 0 is the no-effect control and ±100 the full control effect.

SMILES | PI4K2A block | VDR inh | GLS inhibitor | PLK1 PBD block | KAT2A inh | TbPYK confirm | TbPYK orthogonal
CSC1=NS(=O)(=O)c2c(C)nn(C)c2S1 | 0 | 25µM* | -27% | 21µM* | 28µM* | 4µM* | 3.5µM*
Cc1ccc(NC(=S)NNC(=O)CSc2nnc(SCc3cccc4ccccc34)s2)cc1 | -3 | · | · | · | · | · | ·
FC(F)(F)c1cccc(N2CCN(c3nc4ccccc4n4cnnc34)CC2)c1 | -1 | -2% | 3% | · | -7% | · | ·
Clc1ccc(N=c2ssnc2Cl)cc1 | 12 | 25µM* | 78% | 1.9µM* | 14µM* | 7.9µM* | 10µM*
CCN(CC)Cc1cc(O)c(CN(CC)CC)cc1O | -24 | -3% | 16µM* | 4.2µM* | 1% | -99% | 10µM*
Cc1ccc(/C=C2/NC(=O)N(Cc3ccccc3)C2=O)o1 | -6 | 89µM* | -2% | 34% | ? | 16µM* | 32µM*
Cc1cc(C)cc(-c2c(C(=O)c3ccc(Br)cc3)[nH]c(N)c2C(=O)NCc2ccc(Cl)cc2)c1 | 1 | · | · | · | · | · | ·

High-throughput results from PubChem.
